# Source: the supplement of paper PMC3334620
# Whole data set: some 33,000 sequences, median “E-score (-0.5 to 0.5)” near -0.053, cut for the highest 2% near 0.37. The sample holds the highest values, similar sequences and a random draw of the others, so the mix is not that of the screen.
# Target: Hap1 (UniProt P0CE41)
# Assay: PBM E-score (8-mer binding enrichment) (E-score (-0.5 to 0.5)); higher = stronger / more preferred TF binding
# Conditions: protein concentration: 200 nM; construct: GST-DNA-binding domain
# Procedure: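 Universal 'all 10-mer' protein binding microarrays (Agilent AMADID 015681) probed with GST-tagged S. cerevisiae TFs (full-length or DBD) made by in vitro transcription/translation (PURExpress), about 100-200 nM. Bound TF was detected with fluorescent anti-GST. Each ungapped 8-mer (which stands for itself and its reverse complement) is scored by the PBM enrichment score (E-score), a modified Wilcoxon-Mann-Whitney statistic from -0.5 to +0.5, computed with the Universal PBM Analysis Suite. Scale: above 0.35 generally sequence-specific binding.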
# Sequence of UniProt P0CE41 (P0CE41 whole entry): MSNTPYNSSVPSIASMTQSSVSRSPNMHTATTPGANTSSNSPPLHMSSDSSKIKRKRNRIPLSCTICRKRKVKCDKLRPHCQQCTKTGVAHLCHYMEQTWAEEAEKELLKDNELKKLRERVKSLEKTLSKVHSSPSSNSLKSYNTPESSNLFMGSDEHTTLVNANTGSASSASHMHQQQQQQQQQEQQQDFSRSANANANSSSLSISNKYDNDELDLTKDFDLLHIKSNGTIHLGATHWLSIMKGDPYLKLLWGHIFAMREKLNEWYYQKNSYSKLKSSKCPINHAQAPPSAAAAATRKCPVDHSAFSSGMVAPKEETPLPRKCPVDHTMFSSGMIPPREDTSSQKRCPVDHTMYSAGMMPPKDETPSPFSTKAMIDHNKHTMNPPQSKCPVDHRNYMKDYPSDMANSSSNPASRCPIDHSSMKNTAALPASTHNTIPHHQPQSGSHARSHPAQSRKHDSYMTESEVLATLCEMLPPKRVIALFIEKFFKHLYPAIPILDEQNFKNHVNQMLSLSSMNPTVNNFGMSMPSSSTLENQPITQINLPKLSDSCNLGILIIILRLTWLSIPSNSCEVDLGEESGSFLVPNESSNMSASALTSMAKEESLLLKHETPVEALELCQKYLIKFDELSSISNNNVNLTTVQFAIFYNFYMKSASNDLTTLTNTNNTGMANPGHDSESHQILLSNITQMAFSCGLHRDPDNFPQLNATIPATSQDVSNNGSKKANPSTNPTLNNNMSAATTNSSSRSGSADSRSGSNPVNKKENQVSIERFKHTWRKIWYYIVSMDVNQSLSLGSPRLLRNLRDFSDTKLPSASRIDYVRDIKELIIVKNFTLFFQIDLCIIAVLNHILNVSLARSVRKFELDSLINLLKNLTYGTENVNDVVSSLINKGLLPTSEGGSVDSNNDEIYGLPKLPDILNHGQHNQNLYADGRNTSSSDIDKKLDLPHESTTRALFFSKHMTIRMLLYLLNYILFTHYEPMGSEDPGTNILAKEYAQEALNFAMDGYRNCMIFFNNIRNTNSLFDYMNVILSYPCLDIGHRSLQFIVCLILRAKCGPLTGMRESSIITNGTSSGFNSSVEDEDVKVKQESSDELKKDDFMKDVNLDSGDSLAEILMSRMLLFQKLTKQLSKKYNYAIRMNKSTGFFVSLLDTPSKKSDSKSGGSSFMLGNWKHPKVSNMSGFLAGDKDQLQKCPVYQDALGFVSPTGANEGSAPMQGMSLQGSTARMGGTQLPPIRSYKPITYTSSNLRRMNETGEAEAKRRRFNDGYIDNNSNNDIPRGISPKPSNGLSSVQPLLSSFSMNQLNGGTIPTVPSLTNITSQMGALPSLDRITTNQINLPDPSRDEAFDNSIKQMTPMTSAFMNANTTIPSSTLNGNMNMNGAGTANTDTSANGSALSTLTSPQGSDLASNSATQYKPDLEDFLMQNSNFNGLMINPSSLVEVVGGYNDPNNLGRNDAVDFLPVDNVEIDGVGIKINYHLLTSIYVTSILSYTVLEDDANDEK
row,Sequence,PBM E-score
1,GCTCGGAC,0.403
2,AGGTTTTA,0.0786
3,CGGACCGC,0.367
4,AACACCCT,-0.0622
5,AGAAGGAG,-0.248
6,ATTCCGGC,0.37
7,ACACCTTC,0.105
8,CCGGCCTC,0.182
9,GTACTGTA,-0.119
10,CACGCTAA,-0.0232
11,AATCGGCA,0.224
12,CGGTTTAA,0.168
13,CTCCGAAA,0.41
14,CTTTCCGA,0.316
15,ATTCCGTA,0.259
16,CTGACCGA,0.258
17,ACTCGCAA,-0.231
18,CGGGCAAA,0.249
19,AATTGCAG,-0.0487
20,AACCTCGC,-0.0117
21,ACCTTATC,0.139
22,AGGTCCGC,0.33
23,AAACCACG,-0.0117
24,AGGGCTGG,-0.101
25,AAGCCTAT,-0.101
26,ACGCACCG,0.00605

row,Sequence,PBM E-score
1,ACACTCAG,-0.208
2,AGAGATAA,0.00783
3,ACCGGGAA,0.35
4,AACGTTGT,-0.162
5,GAACGGAA,0.282
6,ATCGGCCC,0.379
7,CCCGGAAA,0.411
8,ATCCGTAC,0.147
9,CAGTAAAC,0.00777
10,ATATCCAG,0.0668
11,GGTCCTAC,-0.0458
12,GCATAGAC,-0.19
13,CCCGAGAA,0.351
14,ACAGTACA,-0.00621
15,ATTACCGC,0.274
16,AGATTCGA,-0.117
17,TCGTAAAA,0.0494
18,CCTTGAGA,-0.0628
19,AGTCCGGC,0.389
20,ATCCGGTA,0.357
21,CCGGACTA,0.404
22,AGTCCACG,0.0474
23,TCAAAAGA,-0.152
24,CCGATAGA,0.405
25,ATCGGCCG,0.443
26,CAATCGGG,0.205

row,Sequence,PBM E-score
1,CCGCCCGA,0.37
2,AATCGCGC,0.135
3,AACTATGG,-0.0562
4,CCGGACGC,0.366
5,AGGCGCCC,-0.0775
6,ATGACCGA,0.378
7,AAACCAAG,-0.0855
8,AGCTTTGG,-0.135
9,CCCCGCTC,0.0426
10,GTCTTACA,-0.195
11,GCCTTAGA,-0.04
12,ATTACCGG,0.434
13,CTCACAGA,-0.242
14,CCTAGGGA,-0.112
15,CTCGGATC,0.383
16,GGATCGGA,0.384
17,CACGTCGG,0.28
18,ACGGGAAA,0.174
19,TACGGAGA,0.326
20,ACTCCGAA,0.397
21,GCGAAAGC,0.0298
22,CGACTTAA,-0.169
23,ATCGGCGC,0.343
24,AACGCCCC,0.128
25,AACCGGTG,0.329
26,CAATCGGA,0.394

row,Sequence,PBM E-score
1,CATATGGG,0.0423
2,GACCGGAC,0.41
3,GGGCGGAC,0.279
4,CCGGCAAA,0.387
5,CCGGACGA,0.431
6,AATATCGG,0.443
7,GCAACTTA,0.0419
8,ATTCCCGC,0.318
9,ATCGGGTG,0.37
10,TCCGGCAA,0.326
11,AGCGGTCG,0.123
12,ACAGCACT,-0.0793
13,ATCGGGGG,0.349
14,CGGTGAGA,0.12
15,ATATCCTC,0.0211
16,CCTCCGTC,0.113
17,CGAGATAA,0.164
18,CTTGGACA,-0.0486
19,TCACGGAA,0.329
20,CATAACCG,0.133
21,AGGAAAGA,-0.275
22,CCTTCGGC,0.27
23,ACTTGGTG,-0.25
24,GGAGATAC,0.438
25,GGACCTAA,0.371
26,CACTGACG,-0.147

row,Sequence,PBM E-score
1,CGTCCGCC,0.281
2,ACTTGAGA,-0.185
3,AGGCCGAT,0.327
4,AGTCCGTA,0.269
5,ACATCCGT,0.213
6,ATACTCCA,-0.15
7,ACCGATAC,0.371
8,CGTATCGC,0.208
9,GCCCGAAA,0.342
10,TCGGAAAA,0.402
11,GAGAGATA,0.0119
12,CACGGACG,0.331
13,ACCCGGCC,0.305
14,TACGATAA,0.0399
15,AACAAAGG,0.0332
16,CGGCCGTC,0.277
17,CACTGGAA,-0.275
18,CGATATCC,0.375
19,AACTCGGC,0.316
20,ATCAGTAG,-0.276
21,CGGGACGA,0.0655
22,CAGCTCCG,0.299
23,ATCGGCAC,0.315
24,CGGCGGAA,0.396
25,GCCGGAGC,0.344
26,GACATCCA,-0.175

row,Sequence,PBM E-score
1,AAGCTAGC,-0.0783
2,GCTCCGAC,0.212
3,ACGGTAGG,-0.0364
4,CGGGGACG,0.163
5,ATTTTCCA,-0.0537
6,AGTAGCGG,0.216
7,CGCCGAAA,0.359
8,GGCCGAAC,0.37
9,ATCCGAAG,0.326
10,CCTGCCGA,0.156
11,GGGACCGA,0.329
12,ACTCCGTC,0.3
13,ACCCCCGG,0.368
14,CAGCGGAA,0.139
15,AGAGATAC,-0.0992
16,CCGGAATA,0.357
17,AAAGCGGG,-0.0186
18,GCTTCACC,-0.12
19,CAGGAGAA,-0.147
20,GCGGACGC,0.0721
21,GACTCCGA,0.301
22,ACGCCGGA,0.381
23,CAAACGGA,0.324
24,CCGCCGAA,0.38
25,ATCGGTCC,0.374
26,ACCGTCCG,0.381

row,Sequence,PBM E-score
1,ATATTTCA,-0.15
2,CCCGGAGG,0.285
3,CCGGACAG,0.382
4,AAGTGTGC,-0.132
5,AACCCCGA,0.456
6,CATGTCCC,-0.054
7,ATTCGGCG,0.278
8,GCCGATAA,0.449
9,CCCGGTAG,0.336
10,AAGGAAGT,0.113
11,CGCCGGCC,0.396
12,CCGATTCG,0.347
13,CAAGTTCC,0.124
14,CACTCCGC,0.156
15,GTCGGAAA,0.361
16,CTGGCGGA,-0.0445
17,CCCTCGTA,-0.0221
18,GAAACGTA,-0.151
19,CTCCAAAC,-0.124
20,CTGCTGGA,-0.231
21,ATCTCCGC,0.455
22,ACTCCCCG,0.283
23,ACGGTATA,0.0727
24,AGATCCGA,0.359
25,ACCGGGCA,0.288
26,CGGGCCCA,0.26

row,Sequence,PBM E-score
1,CGTCCGCA,0.228
2,ATCCGTTG,0.301
3,CCGTTATC,0.385
4,CGGAGTTA,0.494
5,CATCGGCA,0.266
6,CGGGCCGC,0.263
7,ATCTAAAA,-0.105
8,CCCCGTAC,0.0387
9,GGGCGGTA,0.315
10,AGCGAACT,-0.137
11,GCGAGCGC,0.137
12,CTCGGCCC,0.336
13,ATCGGAAT,0.363
14,AACGCGGG,0.267
15,AGCATCCG,0.215
16,ATGAAGTG,-0.133
17,ATCCCAAC,-0.239
18,AAAACCCG,0.4
19,AGCTTTTG,-0.167
20,CGGTCTTA,0.404
21,CCCCCGAG,0.308
22,ATATCCCG,0.286
23,GTCCGCTA,0.37
24,ACACGCAG,-0.093
25,GAATCAGC,-0.175
26,CCGGCCCA,0.231

row,Sequence,PBM E-score
1,TCCGAACA,0.381
2,ACAGGGCC,0.115
3,AGGGTATA,0.254
4,AGCCGGCT,0.25
5,ATATCTTC,0.152
6,CGTCCGGA,0.443
7,AGGGCCGG,0.326
8,ATACCCTA,-0.203
9,GGCCGAAA,0.405
10,ACAGACGC,-0.0711
11,CATCCCGG,0.312
12,AGCGGCCG,0.325
13,CCGGATAA,0.435
14,CCGATCCG,0.438
15,CCGAAAGC,0.369
16,AAGGGTCG,0.0795
17,ACGGCCCA,0.141
18,CCACTCCC,0.119
